Source: PubChem BioAssay (The Scripps Research Institute Molecular Screening Center)
LYPLA1 counter – blocks human lysophospholipase 1, a PME1 counter-screen. O75608. recombinant LYPLA1, FP-Rh probe fluorescence polarization. inhibition, % at 5.9 µM. 320,000 compounds, 0.16% hits. AID 2174;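 active = inhibition above the mean of all tested compounds plus 3 SD, set per campaign, cut at about 14% in these data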;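 note: inhibitors block serine hydrolase probe labeling of LYPLA1 so polarization falls; 0% = enzyme with DMSO and 100% = wells lacking LYPLA1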
Target sequence (O75608 whole entry, looked up): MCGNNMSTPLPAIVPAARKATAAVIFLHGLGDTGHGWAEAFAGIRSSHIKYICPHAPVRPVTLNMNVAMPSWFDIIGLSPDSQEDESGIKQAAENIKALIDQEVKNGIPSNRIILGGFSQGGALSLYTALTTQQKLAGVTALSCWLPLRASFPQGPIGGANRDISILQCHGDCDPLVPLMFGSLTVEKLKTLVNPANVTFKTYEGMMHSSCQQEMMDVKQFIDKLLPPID
LYPLA2 counter – LYPLA2 (human) inhibition in PME1 counter-screen; O95372; recombinant LYPLA2, FP-Rh probe fluorescence polarization; inhibition, % at 5.9 µM; 320,000 compounds, 0.38% hits;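 active = inhibition above the screen-wide mean plus 3 SD, limit set per campaign, cut at about 26% in these data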;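 note: 0% = LYPLA2 with DMSO and 100% = wells lacking LYPLA2 enzyme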
Target sequence (O95372 whole entry, looked up): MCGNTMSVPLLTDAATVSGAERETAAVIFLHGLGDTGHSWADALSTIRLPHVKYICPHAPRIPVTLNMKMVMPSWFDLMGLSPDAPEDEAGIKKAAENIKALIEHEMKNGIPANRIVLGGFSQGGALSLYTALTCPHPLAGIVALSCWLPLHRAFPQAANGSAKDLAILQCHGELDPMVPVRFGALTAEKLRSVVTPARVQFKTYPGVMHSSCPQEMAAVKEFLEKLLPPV
PAFAH1B2 FP inh – PAFAH1B2 (human) inhibition | inhibition, % at 3.39 µM | P68402 | 340,000 compounds, 1.2% hits | AID 492953 | recombinant PAFAH1B2, FP-rhodamine activity probe, fluorescence polarization;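 active = inhibition above the mean of all tested compounds plus 3 SD, cut at about 24% in these data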;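 note: 0% = enzyme with DMSO and 100% = wells lacking PAFAH1B2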
Target sequence (P68402 whole entry, looked up): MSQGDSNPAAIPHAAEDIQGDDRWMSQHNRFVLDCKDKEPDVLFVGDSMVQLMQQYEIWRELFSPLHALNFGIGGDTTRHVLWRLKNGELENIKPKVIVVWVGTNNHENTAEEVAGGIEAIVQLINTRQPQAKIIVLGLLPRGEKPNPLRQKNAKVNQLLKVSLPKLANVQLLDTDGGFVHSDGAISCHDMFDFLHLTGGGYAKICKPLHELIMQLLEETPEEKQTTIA
pPAFAH FP inh – inhibitors of human plasma PAF acetylhydrolase (pPAFAH); Q13093; recombinant pPAFAH, FP-rhodamine probe fluorescence polarization; inhibition, % at 3.39 µM; 330,000 compounds, 1.5% hits; AID 463082;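 active = inhibition above the mean inhibition across the screen plus 3 SD, cut at about 25% in these data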;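 note: inhibitors block binding of the rhodamine activity-based probe so polarization drops; 0% = enzyme with DMSO and 100% = wells lacking pPAFAH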
PAFAH1B3 FP inh – inhibitors of human PAFAH1B3 | AID 492972 | recombinant PAFAH1B3, FP-rhodamine probe, fluorescence polarization | Q15102 | inhibition, % at 3.39 µM | 340,000 compounds, 0.28% hits;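 active = inhibition above the screen-wide average of all tested compounds plus 3 SD, cut at about 25% in these data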;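 note: 0% = enzyme with DMSO only and 100% = wells lacking PAFAH1B3 protein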
PAFAH2 inh – PAFAH2 (human) inhibition. 340,000 compounds, 0.99% hits. recombinant PAFAH2, FP-rhodamine activity probe, fluorescence polarization. AID 492956. Q99487. inhibition, % at 3.39 µM;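 active = inhibition above the mean over all tested compounds plus 3 SD, cut at about 30% in these data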;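 note: inhibitors block probe labeling of enzyme so polarization drops; 0% = enzyme with DMSO and 100% = wells lacking PAFAH2 protein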
LYPLA1 conf – counter-screen for PME1 inhibitors: confirmation of human LYPLA1 inhibitors | shares compounds with LYPLA1 counter | recombinant LYPLA1, FP-Rh probe fluorescence polarization | inhibition, % at 5.9 µM | 480 compounds, 69% hits | AID 2233;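 active = mean inhibition across replicates above the hit cutoff set in the primary screen, cut at about 15% in these data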;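 note: loss of FP-Rh probe labeling of LYPLA1 seen as lower polarization; 0% = LYPLA1 with DMSO and 100% = wells lacking LYPLA1 enzyme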
LYPLA2 confirm – counter-screen for PME1 inhibitors: confirmation of human LYPLA2 inhibitors. shares compounds with LYPLA2 counter. recombinant LYPLA2, FP-Rh probe fluorescence polarization. inhibition, % at 5.9 µM. 1,100 compounds, 72% hits. AID 2232;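 active = mean inhibition across replicates above the hit cutoff set in the primary screen, cut at about 26% in these data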;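 note: blocked labeling of the enzyme by serine hydrolase FP-Rh probe lowers polarization; 0% = enzyme with DMSO and 100% = wells lacking LYPLA2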
pPAFAH FP conf – confirmation of human plasma PAF acetylhydrolase (pPAFAH) inhibitors. recombinant pPAFAH, FP-Rh probe fluorescence polarization. 2,300 compounds, 72% hits. inhibition, % at 3.39 µM. shares compounds with pPAFAH FP inh;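 active = mean inhibition of the triplicate above the hit cutoff set for the earlier primary screen, cut at about 25% in these data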;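 note: 0% = enzyme with DMSO and 100% = wells lacking pPAFAH enzyme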
PAFAH1B3 confirm – confirmation of human PAFAH1B3 inhibitors. shares compounds with PAFAH1B3 FP inh. inhibition, % at 3.39 µM. AID 493032. 390 compounds, 30% hits. recombinant PAFAH1B3, FP-Rh activity-based probe, fluorescence polarization;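 active = average inhibition over triplicate runs above the hit cutoff set in the earlier primary screen, cut at about 25% in these data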;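 note: 0% = enzyme with DMSO and 100% = wells lacking PAFAH1B3 protein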
Numbers without * were called inactive; · = no result shown. Most compounds without a hit are left out; they make up all but 2.9% or so of the library.

SMILES | LYPLA1 counter | LYPLA2 counter | PAFAH1B2 FP inh | pPAFAH FP inh | PAFAH1B3 FP inh | PAFAH2 inh | LYPLA1 conf | LYPLA2 confirm | pPAFAH FP conf | others
O=C(O)c1cc(NN=C2c3ccccc3-c3ccccc32)ccc1Cl | 16.2* | 12.6 | 9.4 | 5.2 | 47.7* | 23.5 | 16.4* | · | · | PAFAH1B3 confirm=37.2*
Cc1cc(NC(=O)c2ccc3c(c2)C(=O)N(C2CCCCC2)C3=O)no1 | -0.8 | 1.4 | -1.5 | 6.6 | 0.9 | 3.0 | · | · | ·
O=S(=O)(c1ccc(F)c(F)c1F)N1CCN(C(=S)NC2CC3CCC2C3)CC1 (stereo unspecified) | 0.0 | -5.7 | 4.0 | 0.8 | -0.3 | 7.4 | · | · | ·
Cc1nc(-c2ccc(F)cc2)c(CC(=O)N(C)CC(=O)Nc2ccccc2C(F)(F)F)s1 | 1.6 | 7.5 | 0.9 | -3.8 | 7.0 | -8.7 | · | · | ·
Cn1c(=O)c2cc(NCc3ccccc3)nnc2n(C)c1=O | 19.1* | 25.5 | 11.7 | 9.8 | 66.0* | 16.7 | 3.2 | · | · | PAFAH1B3 confirm=11.7
Cc1ccnc(NS(=O)(=O)c2ccc(NC(=O)c3ccc(N4C(=O)CCC4=O)cc3)cc2)n1 | 3.5 | -0.7 | -0.9 | -2.2 | 7.2 | -1.5 | · | · | ·
CN1/C(=C\C=C2/C(=O)Oc3ccccc3C2=O)C(C)(C)c2ccccc21 | 51.1* | -212.9 | · | 34.7* | · | · | -59.5 | · | -59.8
COc1ccc2ccccc2c1/C=N/NC(=O)c1cccc(Br)c1 | -21.7 | -34.9 | 2.1 | -5.6 | -9.4 | -7.1 | · | · | ·
COc1ccc(S(=O)(=O)Nc2ccc(NC(C)=O)cc2)cc1OC | -4.9 | -8.2 | 7.7 | -4.2 | 9.3 | -0.3 | · | · | ·
CCOC(=O)C1=C(c2ccccc2)NC(SCC(=O)NC2CCCCC2)=C(C#N)C1c1ccco1 (stereo unspecified) | -12.1 | -20.6 | 3.7 | 2.4 | 6.1 | -9.2 | · | · | ·
O=C1CCCC/C=C\C[C@H](CC(=O)N(CCO)Cc2ccccc2)C(=O)N2CCC[C@@H]2CO1 | · | · | 3.2 | 0.6 | -3.6 | -0.3 | · | · | ·
N=C1CCC(=N)c2c1c(O)c1ccccc1c2O | 30.7* | 42.2* | 39.3* | 63.5* | 44.3* | 69.1* | 10.3 | 24.8 | 41.0*
Cn1c(O)c(/C=N/NC(=O)c2cc3ccccc3cc2O)c2ccccc21 | 15.4* | 2.6 | 37.1* | 62.4* | 36.6* | 12.7 | 15.7* | · | 49.2*
Cc1cc2c(N)cccc2nn1 | 46.8* | 52.1* | 25.6* | 72.9* | 33.3* | 37.7* | 2.8 | 45.7* | 5.7
Cc1cc(NS(=O)(=O)c2ccc(Nc3nc(-c4sc(NC(=O)c5ccccc5)nc4C)cs3)cc2)no1 | 41.1* | 58.9* | · | 68.9* | · | · | 36.8* | 37.4* | ·
C/C(=N/NC(=O)c1cc2ccccc2cc1O)C1C(=O)c2ccccc2C1=O | 63.2* | 23.6 | 73.0* | 76.9* | 37.0* | 73.7* | 57.1* | · | 67.6*
CN(CCc1ccccn1)C(=S)Nc1ccc(Cl)c(Cl)c1 | 1.9 | 9.7 | 2.1 | 2.9 | 4.9 | -1.9 | · | · | ·
O=S(=O)(c1cccs1)N1CN(Cc2ccco2)c2nc3ccccc3nc21 | 30.4* | 37.8* | 5.2 | 46.4* | 3.2 | 1.8 | 2.3 | 8.4 | 15.9
CN1C(=O)NC(c2ccccc2[N+](=O)[O-])C2=C1CCCC2=O (stereo unspecified) | 72.7* | 94.1* | 49.2* | 72.0* | 58.2* | 67.0* | 28.2* | 73.8* | 17.4
CCCC(C)c1nnc(NC(=O)CS(=O)(=O)Cc2ccccc2)s1 (stereo unspecified) | 2.8 | 4.7 | 6.5 | 10.2 | 3.2 | 4.7 | · | · | ·
O=C(O)c1cccc(N/N=C/c2cc(Br)cc(Br)c2O)c1 | 24.4* | 13.9 | 18.8 | 45.4* | 12.7 | 36.8* | 19.8* | · | 44.1*
N[C@@H](Cc1c[nH]c2ccc(O)cc12)C(=O)O | -1.2 | 1.9 | -0.7 | 10.1 | -5.2 | -1.4 | · | · | ·
O=C1OC(/C(=C\Nc2ccc(F)cc2F)[N+](=O)[O-])c2ccccc21 (stereo unspecified) | -0.8 | -6.7 | 1.1 | -2.7 | -1.6 | 6.9 | · | · | ·
CC1=CN2C(=N)/C(=C/c3ccc([N+](=O)[O-])o3)C(=O)N=C2S1 | 17.1* | 23.4 | -2.2 | 43.7* | -10.3 | 8.5 | -2.9 | · | 29.6*
O=c1[nH]nc(CNc2ccc(O)cc2)c2ccccc12 | 16.3* | 34.2* | 7.8 | 58.9* | 17.4 | 14.9 | 5.0 | 5.0 | -5.6
SMILES | LYPLA1 counter | LYPLA2 counter | PAFAH1B2 FP inh | pPAFAH FP inh | PAFAH1B3 FP inh | PAFAH2 inh | LYPLA1 conf | LYPLA2 confirm | pPAFAH FP conf | others
COCCCNC(=S)N/N=C/c1ccc(OC)c(Br)c1 | 0.5 | -0.6 | 7.7 | 2.0 | 6.7 | 2.0 | · | · | ·
N#CCCN(CCC#N)C(=O)C1c2ccccc2Oc2ccccc21 | 76.4* | 76.0* | 21.4 | 65.2* | 17.6 | 27.4 | 2.9 | 3.0 | 1.8
COc1ccc([N+](=O)[O-])cc1NS(=O)(=O)c1cc(C(=O)NCc2cccnc2)ccc1Cl | 4.2 | 3.5 | 11.8 | 0.4 | 14.7 | 6.9 | · | · | ·
O=C1CCC(C(=O)OCc2nnc(-c3ccccc3)o2)=NN1 | 2.8 | 4.2 | 3.8 | 7.0 | 3.6 | 0.8 | · | · | ·
COC1=CC(=O)C(O)=C(CCCCCCC/C=C/CCCCCCCC2=C(O)C(=O)C=C(OC)C2=O)C1=O | 56.2* | 50.9* | 94.2* | 95.0* | 41.3* | 101.2* | 71.9* | 35.7* | 95.4*
C/C(=N\OCC(=O)Nc1ccc(F)c(F)c1F)c1cc2ccccc2o1 | 0.5 | 2.6 | -1.8 | 2.6 | 5.0 | -7.9 | · | · | ·
CCNc1cc(O)ccc1C | 30.8* | 40.2* | 14.1 | 74.6* | 14.9 | 26.2 | 14.8* | 8.0 | 11.8
COc1cccc2c1C(=O)c1c(O)c3c(c(O)c1C2=O)C[C@@](O)(C(=O)CO)C[C@@H]3O[C@H]1C[C@H](N)[C@H](O)[C@H](C)O1 | 59.5* | 42.6* | 40.7* | 58.0* | 18.8 | 46.2* | 52.4* | 26.8* | 45.0*
CSCCC(C(=O)OC1CCOC1=O)N1C(=O)c2ccccc2C1=O (stereo unspecified) | -1.8 | -6.0 | 6.3 | 2.4 | 7.7 | 2.4 | · | · | ·
CN(C)c1cccc2cccc(N(C)C)c12 | -3.3 | -3.1 | 0.0 | 3.7 | 8.6 | 11.9 | · | · | ·
COc1ccc(CC(=O)OC(C)CN2CCCCC2)cc1 (stereo unspecified) | -2.8 | 1.9 | 2.6 | -0.5 | 5.9 | 3.9 | · | · | ·
Cc1ccc(N2C(=O)/C(=C\c3ccco3)SC2=S)cc1 | 2.3 | 0.9 | -0.2 | 16.1 | 1.7 | 5.2 | · | · | ·
O=C(c1ccccc1Oc1ccc(C(F)(F)F)cc1[N+](=O)[O-])N1CCOCC1 | 0.0 | -1.6 | 2.9 | 1.2 | -1.4 | -2.2 | · | · | ·
Cc1c2ccccc2nc2ccccc12 | 0.3 | 1.0 | 4.8 | -0.1 | 3.1 | 3.4 | · | · | ·
O=C1NC(=Nc2ccccc2Cl)S/C1=C\c1cc([N+](=O)[O-])ccc1O | 27.1* | 4.0 | 28.1* | 40.8* | 60.7* | 44.2* | 30.9* | · | 62.7*
